From ChEMBL document CHEMBL1157539, “Thousands of chemical starting points for antimalarial lead identification” (Nature, 2010)

Legend:
Assay type in all cases: functional
Plasmodium falciparum [1] = experiment: GSK_TCMDC: Inhibition of Plasmodium falciparum 3D7 in whole red blood cells, using parasite LDH activity as an index of growth. Test compounds present at 2uM
HepG2 = experiment: GSK_TCMDC: Percent inhibition of human HepG2 cell line. Test compounds present at 10uM.
Plasmodium falciparum [2] = experiment: GSK_TCMDC: Inhibition of Plasmodium falciparum Dd2 in whole red blood cells, using parasite LDH activity as an index of growth. Test compounds present at 2uM

SMILES	Inhibition (Plasmodium falciparum [1]) [%]	Inhibition (HepG2) [%]	Inhibition (Plasmodium falciparum [2]) [%]
COc1ccc(CN2CCN(CC(=O)Nc3cc(Cl)ccc3-n3cncn3)CC2)cc1F	93	0	–
N=C1SC(=Cc2cn[nH]c2-c2ccc(F)cc2)C(=O)N1c1nccs1	91	28	–
CCn1c(-c2nonc2N)nc2c(-c3cccc(NC(=O)NCc4ccccc4)c3)ncc(OCCCN)c21.O=C(O)C(F)(F)F	99	5	–
COc1ccc(/N=C(\N)Nc2ccccc2)nc1Cc1ccccc1	81	17	–
CC(=O)Nc1ccc(CN2CCc3ccc(NS(=O)(=O)c4ccc(-c5cccc(C(F)(F)F)c5)cc4)cc3CC2)s1	82	23	–
S=C(Nc1ccc(Cl)cc1)Nc1ccc(Nc2ccccc2)cc1	84	14	–
COc1c(C2CCN(CCCCNC(=O)C=Cc3ccccc3C(F)(F)F)CC2)ccc2c1CCCC2	96	98	–
O=c1ccc2ccc(O)c(O)c2o1 [DAPHNETIN]	85	4	–
COc1ccc(Cl)cc1N1CCN(CCCNC(=O)c2ccc(-c3nc4c(C)cccc4[nH]3)s2)CC1	98	0	–
Nc1nc(O)c2cc(CNc3ccc(C(=O)N[C@@H](CCC(=O)O)C(=O)O)cc3)ccc2n1	96	2	–
O=C(Nc1ccc(OC2CCN(CC3CC3)CC2)c(Cl)c1)c1ccc2ncccc2c1.O=C(O)C(F)(F)F	84	19	–
O=C(NCCCCN1CCC(c2ccc3c(c2OCCOCCO)CCCC3)CC1)c1ccc(-c2ccc(C(F)(F)F)cc2)cc1	97	44	–
Cc1nn(-c2ccccc2)nc1C(=O)N(Cc1ccc(-c2ccc(CNCCc3ccc(S(C)(=O)=O)cc3)cn2)cc1)C1CC1.O=C(O)C(F)(F)F	84	9	–
O=C(Nc1cccc(Cl)c1)c1cc2ccccc2cc1O	97	4	–
CC1(C)C(=O)N=C2C1=C(O)C(=O)c1ccccc12	93	0	–
CCN(CC)CCCC(C)Nc1ccnc2cc(Cl)ccc12.O=P(O)(O)O.O=P(O)(O)O (stereo unspecified) [CHLOROQUINE PHOSPHATE]	–	–	96
